Assay [1] is described as follows: compounds binding Alexa647 anti-His antibody – biochemical, small-molecule microarray, 635 nm fluorescence, artefact control for SMM control protein annotation, primary screen (AID 1128).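 Further: score merges feature fluorescence with signal-to-noise for each printed compound spot.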 The conditions noted are these: higher = more signal.
Assay [2] concerns Human papillomavirus type 1a E7 protein (residues 1-88). The experiment in a line: HPV1a E7 small-molecule binders, primary screen, biochemical, small-molecule microarray, residues 1-88, 635 nm (AID 1129). As to conditions: small-molecule microarray binding, fluorescence 635 nm; higher = more signal.
The target in assay [3] is Focal adhesion kinase 1 (Homo sapiens) (UniProt Q05397). As to the kind of experiment: PTK2 protein binding on printed compound slides – biochemical, small-molecule microarray, 635/667 nm fluorescence, BSA, DTT, primary screen (AID 1130).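 Further: composite of spot emission at 667 nm and signal to noise over triplicate slides.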 As to conditions: 635 nm fluorescence, higher = more signal.
The test system of assay [4] is Fibrinogen (Alexa647-labelled). The experiment in a line: Alexa647-fibrinogen binding to printed small molecules – biochemical, small-molecule microarray, 635/667 nm fluorescence, artefact control for SMM control-protein annotation, profiling panel (AID 1131).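 Further: z-score merges 667 nm fluorescence with per-spot signal-to-noise over triplicate slides.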 The conditions noted are these: fibrinogen-A647 binding fluorescence, higher = more signal.
Assay [5] deals with Follistatin (Homo sapiens) (UniProt P19883). The experiment in a line: FST protein binding to printed compounds – biochemical, small-molecule microarray, 635/667 nm fluorescence, primary screen (AID 1132). As to conditions: 635 nm fluorescence, higher = more signal.
The target in assay [6] is Fibroblast growth factor 2 (Homo sapiens) (UniProt P09038). As to the kind of experiment: basic fibroblast growth factor binding to printed compounds – biochemical, small-molecule microarray, 635/667 nm fluorescence, primary screen (AID 1133). As to conditions: FGF2, fluorescence 635/667, higher = more signal.
Assay [7] can be described thus: JC-1 mitochondrial potential readout, lung cancer cells – cell-based, A549, JC-1 fluorescence, basal, 24 h, 100 nL, profiling panel (AID 1138).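 Further: A549 lung adenocarcinoma cells under basal conditions with no added stimulus; test concentration not given here.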 The conditions noted are these: higher = more signal.
In a further assay the test system is Lefty1. As to the kind of experiment: Lefty1 protein binding to printed compounds – biochemical, small-molecule microarray, 635/667 nm fluorescence, primary screen (AID 1139). The conditions noted are these: fluorescence 635/667, higher = more signal.
Assay [8] deals with wheat germ agglutinin (Triticum aestivum), Alexa647-labelled. As to the kind of experiment: Alexa647-WGA lectin binding to printed small molecules – biochemical, small-molecule microarray, 635/667 nm fluorescence, artefact control for SMM control-protein annotation, profiling panel (AID 1140).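 Further: score merges 667 nm feature emission with signal to noise over triplicate slides.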 As to conditions: WGA-A647 binding, 635 nm fluorescence, higher = more signal.
Assay [9] has as its target Luciferin 4-monooxygenase (Photinus pyralis) (UniProt P08659). As to the kind of experiment: inhibition of purified Photinus pyralis luciferase – biochemical, luminescence, purified enzyme, 2006 set, primary screen (AID 1141).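 Further: cell-free assay with purified firefly luciferase at 100 ng per well in PBS; test concentration not given here.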 The conditions noted are these: purified firefly luciferase, SteadyGlo luminescence, 30 min; higher = more signal, called active from +8 up or from −8 down.

The test system of assay [10] is Wnt5a (protein binding on small-molecule microarray). As to the kind of experiment: small molecules binding Wnt5a protein – biophysical, small-molecule microarray, 635/667 nm fluorescence, primary screen (AID 1142).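 Further: fluorescence read at 667 nm with signal to noise per printed feature.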 The conditions noted are these: 635 nm fluorescence, higher = more signal.
Assay [11] in a line: ATP-based viability of Huh7 replicon cells – cell-based, CellTiter-Glo luminescence, basal, 48 h, cytotoxicity control for HCV replication inhibitor project, primary screen (AID 1143).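 Further: Huh7 hepatoma cells carrying a hepatitis C replication reporter with no stimulus; test concentration not given here.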 The conditions noted are these: higher = more signal, called active from +8 up or from −8 down. Background: Replicon systems follow genome replication, usually without infectious particles.
Assay [12] can be described thus: Pseudomonas biofilm growth suppression – PAO1 strain, BacTiter-Glo luminescence, LB-PBS, primary screen (AID 1144). The conditions noted are these: P. aeruginosa PAO1 biofilm, 12 h, higher = more signal.
Assay [13] can be described thus: basal CRE-LacZ reporter activity in PC12 – cell-based, unstimulated, primary screen (AID 1145). As to conditions: no forskolin, luminescence, 4.5 h, higher = more signal, called active from +8 up or from −8 down.
Assay [14] can be described thus: forskolin-driven CRE-LacZ activity in PC12 – cell-based, CRE-LacZ reporter, forskolin-stimulated, primary screen (AID 1146).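 Further: PC12 cells with 6xCRE LacZ reporter stimulated by forskolin 10 µM; beta-galactosidase reporter signal reflecting CREB driven transcription.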 As to conditions: luminescence, 4.5 h, higher = more signal, called active from +8 up or from −8 down.
In assay [15] the target is Streptavidin (Streptomyces avidinii) (UniProt P22629). As to the kind of experiment: compounds binding control protein streptavidin – biophysical, small-molecule microarray, 635/667 nm fluorescence, artefact control for SMM compound annotation, primary screen (AID 1147).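 Further: signal reflects streptavidin binding to arrayed compounds as a control protein.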 The conditions noted are these: higher = more signal.
Assay [16] can be described thus: probe aInhba binding on compound microarray – biochemical, small-molecule microarray, 635/667 nm fluorescence, primary screen (AID 1148).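 Further: score merges 667nm spot fluorescence with signal-to-noise for antibody binding to printed compounds.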 The conditions noted are these: higher = more signal.
In assay [17] the target is Torsin-1A (Homo sapiens) (UniProt O14656). The experiment in a line: TOR1A wild-type binding on microarray – cell lysate, small-molecule microarray, lysate, 635/667 nm, primary screen (AID 1149). The conditions noted are these: COS7 hTOR1A-WT lysate, 635 nm fluorescence, higher = more signal.
The target is the same in assay [18]. The experiment in a line: torsin A mutant lysate binding on microarrays – cell lysate, small-molecule microarray, COS7 lysate, 635/667 nm fluorescence, primary screen (AID 1150).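 Further: score pools 667 nm emission and signal to noise measuring lysate protein binding.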 The conditions noted are these: COS7 hTOR1A mutant lysate, 635 nm fluorescence, higher = more signal.
In assay [19] the test system is Sonic hedgehog protein (Shh). As to the kind of experiment: Sonic hedgehog microarray binding compounds – biochemical, small-molecule microarray, 635/667 nm fluorescence, primary screen (AID 1151).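 Further: Shh protein binding to compounds spotted on small-molecule microarray slides; score combines spot fluorescence intensity with signal-to-noise across triplicate slides.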 As to conditions: 635 nm fluorescence, higher = more signal.

The structures appear in SMILES notation. Calls of active or inactive are those of the source. Unless noted, how the calls were made is not given here.

Torsin-1A (Homo sapiens), sequence (O14656 whole entry, looked up): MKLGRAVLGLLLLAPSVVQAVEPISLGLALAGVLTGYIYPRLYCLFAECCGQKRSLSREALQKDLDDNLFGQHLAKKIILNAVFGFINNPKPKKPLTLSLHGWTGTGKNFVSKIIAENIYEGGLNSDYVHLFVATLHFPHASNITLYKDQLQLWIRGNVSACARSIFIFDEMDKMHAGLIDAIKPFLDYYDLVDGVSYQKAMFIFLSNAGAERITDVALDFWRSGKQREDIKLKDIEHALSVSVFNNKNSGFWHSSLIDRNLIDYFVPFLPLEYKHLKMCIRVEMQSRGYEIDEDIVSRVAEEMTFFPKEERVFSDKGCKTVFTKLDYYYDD
Focal adhesion kinase 1 (Homo sapiens), sequence (Q05397 whole entry, looked up): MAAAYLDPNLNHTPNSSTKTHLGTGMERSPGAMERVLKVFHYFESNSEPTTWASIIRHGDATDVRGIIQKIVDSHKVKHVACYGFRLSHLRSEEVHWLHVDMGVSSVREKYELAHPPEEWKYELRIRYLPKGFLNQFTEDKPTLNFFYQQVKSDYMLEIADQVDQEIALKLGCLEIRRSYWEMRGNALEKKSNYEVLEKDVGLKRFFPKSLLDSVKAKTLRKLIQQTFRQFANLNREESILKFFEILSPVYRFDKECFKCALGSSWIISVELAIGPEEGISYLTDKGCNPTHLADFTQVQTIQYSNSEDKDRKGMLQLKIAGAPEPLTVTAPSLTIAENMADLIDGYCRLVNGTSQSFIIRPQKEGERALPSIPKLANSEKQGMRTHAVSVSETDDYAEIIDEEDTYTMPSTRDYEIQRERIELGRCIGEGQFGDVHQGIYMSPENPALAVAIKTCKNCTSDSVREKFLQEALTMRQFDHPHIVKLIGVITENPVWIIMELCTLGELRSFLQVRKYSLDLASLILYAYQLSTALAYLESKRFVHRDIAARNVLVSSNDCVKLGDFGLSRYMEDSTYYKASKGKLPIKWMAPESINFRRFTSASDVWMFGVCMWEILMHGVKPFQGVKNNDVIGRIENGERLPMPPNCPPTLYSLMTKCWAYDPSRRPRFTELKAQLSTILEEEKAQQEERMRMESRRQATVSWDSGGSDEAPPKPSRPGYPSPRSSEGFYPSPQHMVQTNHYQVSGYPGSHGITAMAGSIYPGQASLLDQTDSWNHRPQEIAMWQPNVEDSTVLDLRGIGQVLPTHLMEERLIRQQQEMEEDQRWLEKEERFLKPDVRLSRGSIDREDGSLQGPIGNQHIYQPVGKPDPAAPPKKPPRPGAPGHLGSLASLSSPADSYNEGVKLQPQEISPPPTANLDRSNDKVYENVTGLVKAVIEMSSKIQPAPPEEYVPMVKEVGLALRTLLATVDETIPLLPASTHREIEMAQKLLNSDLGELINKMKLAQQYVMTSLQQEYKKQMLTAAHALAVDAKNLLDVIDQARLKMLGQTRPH
Streptavidin (Streptomyces avidinii), sequence (P22629 whole entry, looked up): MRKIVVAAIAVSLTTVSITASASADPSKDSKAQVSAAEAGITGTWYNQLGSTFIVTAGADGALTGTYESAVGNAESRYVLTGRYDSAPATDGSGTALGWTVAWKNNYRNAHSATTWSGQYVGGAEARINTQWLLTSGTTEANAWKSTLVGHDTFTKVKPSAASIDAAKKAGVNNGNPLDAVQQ
Luciferin 4-monooxygenase (Photinus pyralis), sequence (P08659 whole entry, looked up): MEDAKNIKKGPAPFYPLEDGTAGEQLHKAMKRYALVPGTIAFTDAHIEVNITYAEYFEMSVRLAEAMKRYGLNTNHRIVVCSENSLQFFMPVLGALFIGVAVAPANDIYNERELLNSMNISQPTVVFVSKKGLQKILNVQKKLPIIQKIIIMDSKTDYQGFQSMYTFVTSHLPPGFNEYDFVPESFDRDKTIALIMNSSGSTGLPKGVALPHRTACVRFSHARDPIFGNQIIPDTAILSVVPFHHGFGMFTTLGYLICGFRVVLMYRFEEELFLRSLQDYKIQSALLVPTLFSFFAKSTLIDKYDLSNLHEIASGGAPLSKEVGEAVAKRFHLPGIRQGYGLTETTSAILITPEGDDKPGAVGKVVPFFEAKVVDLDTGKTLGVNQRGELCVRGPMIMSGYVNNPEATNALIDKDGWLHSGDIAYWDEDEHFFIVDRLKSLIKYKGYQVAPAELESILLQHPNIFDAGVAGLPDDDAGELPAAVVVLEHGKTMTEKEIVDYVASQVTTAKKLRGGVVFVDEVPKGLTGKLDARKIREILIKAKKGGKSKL
Follistatin (Homo sapiens), sequence (P19883 whole entry, looked up): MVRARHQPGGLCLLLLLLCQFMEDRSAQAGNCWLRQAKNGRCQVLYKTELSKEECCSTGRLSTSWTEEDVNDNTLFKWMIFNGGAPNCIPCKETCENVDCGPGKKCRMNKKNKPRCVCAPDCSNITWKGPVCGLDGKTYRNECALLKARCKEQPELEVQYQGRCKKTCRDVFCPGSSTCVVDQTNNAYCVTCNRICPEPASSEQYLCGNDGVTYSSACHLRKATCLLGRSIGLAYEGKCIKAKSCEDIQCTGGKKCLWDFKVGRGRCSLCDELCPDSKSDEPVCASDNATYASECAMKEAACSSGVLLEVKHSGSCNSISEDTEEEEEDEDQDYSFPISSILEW
Fibroblast growth factor 2 (Homo sapiens), sequence (P09038 whole entry, looked up): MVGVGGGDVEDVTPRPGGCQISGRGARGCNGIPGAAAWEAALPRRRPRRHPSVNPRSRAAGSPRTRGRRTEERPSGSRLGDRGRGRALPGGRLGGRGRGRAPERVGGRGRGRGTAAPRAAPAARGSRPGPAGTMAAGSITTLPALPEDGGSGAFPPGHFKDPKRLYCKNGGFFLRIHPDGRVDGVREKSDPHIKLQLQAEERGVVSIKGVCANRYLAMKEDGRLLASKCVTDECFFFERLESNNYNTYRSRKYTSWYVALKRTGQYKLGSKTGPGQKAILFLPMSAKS

With `Cc1ccc(S[C@]2(C(=O)NC(C)C)CC(=O)N(Cc3cc(C(F)(F)F)cc(C(F)(F)F)c3)[C@@H]2c2ccc(CO)cc2I)cc1`, the composite z-score in assay [1] was 2.87; in assay [2] it was -0.335; in assay [3], 0.481; in [4], -0.306; in assay [5], 0.623; in assay [6] it was 0.384. For the same molecule, the composite z-score in the assay on Lefty1 is -0.919; in assay [8], 0.445; in assay [10] it was -0.168; in assay [15], -0.995; in assay [16], -0.148; in the assay with Torsin-1A (Homo sapiens) [17], 0.61. Besides, the composite z-score with Torsin-1A (Homo sapiens) [18] is 1.66; in assay [19], -0.0174. For the same molecule, the z-score is 0.598 in assay [7]; 0.819 (inactive) in assay [9]; -1.11 (inactive) in assay [11]; 0.381 (inactive) in assay [12]; -0.554 (inactive) in assay [13]; 1.28 (inactive) in assay [14].

For the molecule `Cc1ccc(N2C(=O)c3ccccc3[C@](C)(C(=O)NCC(C)C)[C@@H]2c2ccc(CO)cc2)nc1`, the composite z-score in assay [1] is -1.02; in assay [2] it was -1.2; in [3], -1.04; in assay [4], -1.43; in assay [5], -0.125; in assay [6], -0.671. The composite z-score was -0.589 with Lefty1; 0.0574 in [8]; -0.116 in assay [10]; -1.12 in assay [15]; -0.147 in assay [16]; -0.458 with Torsin-1A (Homo sapiens) [17]. The composite z-score with Torsin-1A (Homo sapiens) [18] is -1.26; in [19] it was -0.656. Further, the z-score in [7] was -0.393; in assay [9], 0.525 (inactive); in [11], 0.985 (inactive); in assay [12] it was -0.309 (inactive); in assay [13], -0.0888 (inactive); in [14], -0.002 (inactive).

Consider `CCCC=C(CCC)[C@@H](NC(=O)c1ccccc1)c1ccccc1`, for which the composite z-score in assay [1] is -0.697; in assay [2], 0.3; in [3] it was 1.04; in assay [4] it was -0.602; in assay [5] it was -0.536; in [6], -0.846. Besides, the composite z-score with Lefty1 was -0.614; in [8] it was -0.677; in assay [10], -0.149; in assay [15], 0.405; in assay [16], 0.0968; in the assay with Torsin-1A (Homo sapiens) [17], -0.106. Besides, the composite z-score with Torsin-1A (Homo sapiens) [18] was -0.0692; in assay [19] it was -0.289. Besides, the z-score is -1.52 in [7]; 0.0419 (inactive) in assay [9]; -1.26 (inactive) in assay [11]; 0.202 (inactive) in assay [12]; -0.561 (inactive) in assay [13]; 1.28 (inactive) in assay [14].

With `CCOC(=O)C[C@H]1[C@H](OC(=O)c2ccccc2-c2ccccc2)[C@@H](NC(=O)c2ccc(-c3ccccc3)cc2)c2cc(OCCCO)ccc2N1C(=O)Cc1ccc(OC)cc1`, the composite z-score is -0.293 in assay [1]; -0.301 in [2]; 0.371 in [3]; 0.411 in assay [4]; 0.362 in [5]; 0.487 in assay [6]. Also, the composite z-score in the assay with Lefty1 is 0.566; in assay [8], -0.12; in [10], 0.17; in assay [15], 0.0511; in [16] it was 0.038; with Torsin-1A (Homo sapiens) [17], -0.153. In addition, the results for the composite z-score (with Torsin-1A (Homo sapiens) [18]; in assay [19]) were 1.02 and 0.56, respectively. Moreover, the z-score in assay [7] is 0.78; in assay [9], 0.393 (inactive); in [11], 0.132 (inactive); in [12] it was 0.846 (inactive); in [13] it was 2.3 (inactive); in assay [14] it was 0.41 (inactive).

For `COCCOC(=O)N1C(=O)[C@@]2(c3cc(C#CCNC(N)=O)ccc31)[C@H](C(=O)N1CCCCCCC1)[C@H]1C(=O)O[C@H](c3ccccc3)[C@H](c3ccccc3)N1[C@@H]2c1ccccc1OCCO`, the composite z-score was determined as 0.455 in assay [1]; 1.14 in assay [2]; 0.784 in [3]; 0.47 in assay [4]; 1.33 in assay [5]; 0.385 in assay [6]. The composite z-score with Lefty1 came out at 1.21; in [8], 0.835; in assay [10] it was 0.472; in [15], 0.875; in assay [16], 0.218; in the assay with Torsin-1A (Homo sapiens) [17], 0.207. Moreover, the composite z-score in the assay with Torsin-1A (Homo sapiens) [18] was determined as 0.645; in assay [19] it was 1.09. Further, the z-score was -0.751 in [7]; -0.201 (inactive) in assay [9]; -0.798 (inactive) in assay [11]; -0.416 (inactive) in assay [12]; -0.602 (inactive) in [13]; -1.01 (inactive) in assay [14].

Source of the values: PubChem BioAssay.
